The supplement of paper PMC6555819

How the values were obtained:
Assay in all cases: PBM binding z-score (relative to random genomic background probes); higher = stronger binding; sequences stand for … in GC…GCGATTGACAGCGTAGAATGAAGG
[1] = tested on: RARb homodimer (NR concentration 270 nM)
Procedure, shortened: (§1)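 Antibodies against each partner of ligand-free nuclear receptor dimers (one per run) detected binding on custom Agilent 4×180K protein-binding microarrays after 1 h incubation. The double-stranded probes had 34-nt variable regions carrying direct-repeat seeds, single-nucleotide variants, half-site ablations and random human genomic background sequences. Binding z-scores, from regression-normalized fluorescence, use the random background probes as reference.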

[2] = tested on: RARg:RXRa (NR concentration 270 nM, RXRa partner concentration 90 nM)
Procedure, shortened: as §1

[3] = tested on: RARg homodimer (NR concentration 270 nM)
Procedure, shortened: as §1

[4] = tested on: RXRa DBDmut IVT, anti-RXR (DBD mutation: RXRa K156A/R161A, NR concentration 90 nM)
Procedure, shortened: as §1

[5] = tested on: RXRa homodimer (NR concentration 180 nM)
Procedure, shortened: as §1

[6] = tested on: THRa:RXRa (NR concentration 90 nM, RXRa partner concentration 90 nM)
Procedure, shortened: as §1

[7] = tested on: THRa homodimer (NR concentration 90 nM)
Procedure, shortened: as §1

[8] = tested on: VDR:RXRa (NR concentration 270 nM, RXRa partner concentration 90 nM)
Procedure, shortened: as §1

[9] = tested on: VDR homodimer (NR concentration 270 nM)
Procedure, shortened: as §1

| Sequence | PBM binding z-score [1] | PBM binding z-score [2] | PBM binding z-score [3] | PBM binding z-score [4] | PBM binding z-score [5] | PBM binding z-score [6] | PBM binding z-score [7] | PBM binding z-score [8] | PBM binding z-score [9] |
| --- | --- | --- | --- | --- | --- | --- | --- | --- | --- |
| CTCGAAAGGTCGGTCGAGGTGAGTATACGGATAA | 2.4 | 3.1 | 3.3 | 0.728 | 2.47 | 5.04 | 0.386 | 2.25 | 0.0425 |
| CCTCGGAGGACAAAAGGTCAGAGCTGTCCGCTTT | 5.18 | 6.04 | 5.86 | 0.812 | 4.67 | 3.07 | 0.53 | 3.17 | 0.674 |
| TCAGACAGGTGAAGGTAACTCCGGTACGCAGTCG | 0.814 | 0.458 | 0.575 | 1.28 | 1.11 | 1.28 | 0.325 | 0.726 | -0.191 |
| ATCGAAAGGTCGGGAGGTGAGTATACAGAAAGGC | 2.92 | 3.82 | 3.34 | 0.594 | 3.58 | 2.21 | 0.967 | 2.24 | 0.718 |
| TCTGTTAGTTGAAGGGCAACCGACGAGTCCGTTT | 1.22 | 0.835 | 0.708 | 1.1 | 0.588 | 0.412 | 0.0955 | 0.902 | 1.67 |
| ATACCAAGGTGATCGTGTGGTCGTTGATACTAAC | 0.584 | 0.298 | 0.273 | 0.0966 | 0.296 | 0.959 | 0.536 | 0.0148 | 0.0513 |
| GATACAGGGTCAAGGCCAGATTACGCGTATTGAT | 3.73 | 5.64 | 5.39 | 2.72 | 6.08 | 3.68 | 1.61 | 4.45 | 2.09 |
| TCCAGTTGGTCAAAGGTCACACACTCGAAATGCG | 4.95 | 7.17 | 6.07 | 2.25 | 7.96 | 4.08 | 2.47 | 5.31 | 2.99 |
| CGAACTAGGTCCTCCAGGACAGTGAATACATTGA | -0.151 | 0.0122 | 0.149 | 0.211 | 0.00298 | 1.41 | 0.816 | -0.247 | -0.221 |
| CGAACGAGGGCATCAGTTGATAGCAAATGCCGAT | 0.822 | 0.928 | 1.83 | 2.49 | 0.686 | 0.964 | -0.293 | 0.559 | 1.48 |
| CAAACTAGGTCTAAGGTCAAAGTCGAGCCAACCA | 4.24 | 4.86 | 4.08 | 2.51 | 5.24 | 4.1 | 4.5 | 4.26 | 3.63 |
| AATACAGGGTCGTCGTAGGCCAGAGTACGCACAG | 1.42 | 2.13 | 1.29 | 1.76 | 2.81 | 3.4 | 0.245 | 2.62 | 1.78 |
| CCGACTGGGGCATAATGTTACCATAAGCCAGCCC | -0.153 | 0.0195 | 0.3 | -0.127 | 0.021 | -0.493 | -0.413 | -0.48 | -0.295 |
| CCTAGCAGGCCAGGATCACTCAAGCATTTCGCTT | -0.596 | -0.33 | -0.385 | -0.0229 | -0.232 | -0.455 | -0.257 | -0.583 | -0.251 |
| ACTTACGGGTCAACGAGGTTATAGAACGCGTATA | 3.89 | 5.69 | 5.34 | 2.56 | 6.54 | 4.21 | 1.21 | 7.78 | 3.53 |
| CGATCGAGGGCATGAGTTGATAGCAAATGCCGAT | 0.615 | 1.06 | 1.18 | 1.75 | 0.725 | 1.04 | -0.645 | 0.973 | 1.5 |
| CCATACGGGTCACGAGGTTATAGCACGACGAGCG | 3.99 | 6.02 | 5.35 | 1.27 | 7.38 | 3.55 | 1.09 | 5.02 | 2.45 |
| CATACAGGGTCAGCGAGGCCAGAGTAGGGACGGC | 3.42 | 4.59 | 4.23 | 1.89 | 4.45 | 3.58 | 1.01 | 5.93 | 2.49 |
| TCAAATAGGTAATACAGGTGAAAGTCGGCATCTA | 0.557 | 0.633 | 0.49 | 1.74 | 1.14 | 0.877 | -0.0126 | 1.28 | 0.0898 |
| AGTCAAAGTTCAGGACGAGGTAACTTAAAGCACG | 3.3 | 4.79 | 5.03 | 3.03 | 3.16 | 3.94 | 1.7 | 3.1 | 2.28 |
| ACAGACAGGAGAGTGAAGGTAACTCAGCTGGACG | 0.0737 | 0.0775 | 0.235 | -0.483 | 0.0394 | 0.195 | 0.113 | -0.068 | -0.235 |
| ATCTGTAGGTAACCAAGTTCAGTGAATGCCGAAC | 1.32 | 0.689 | 0.722 | 0.655 | 0.689 | 1.26 | 0.246 | 4.63 | 2.56 |
| TCTTGTTGATCAGCAGGTTAAGAAAGCTGGCCAA | 0.158 | -0.129 | -0.598 | 0.635 | 0.257 | 0.181 | -0.779 | 0.36 | -0.748 |
| ATCTAAAGGTCGTGAGGTGAGTATACAGAAAGGC | 3.14 | 4.55 | 4.01 | 2.22 | 5.37 | 3.44 | 1.84 | 3.73 | 1.7 |

| Sequence | PBM binding z-score [1] | PBM binding z-score [2] | PBM binding z-score [3] | PBM binding z-score [4] | PBM binding z-score [5] | PBM binding z-score [6] | PBM binding z-score [7] | PBM binding z-score [8] | PBM binding z-score [9] |
| --- | --- | --- | --- | --- | --- | --- | --- | --- | --- |
| CAAACTAGGTCAAAGGTCATAGTCGAGCCAACCA | 5.28 | 8.65 | 6.91 | 2.92 | 10.3 | 4.84 | 1.91 | 6.71 | 3.55 |
| CGTGCTAGGTCAATGGTCAGCTAAAGCAGCTCGC | 2.95 | 3.8 | 4.95 | 1.67 | 2.31 | 2.23 | 0.655 | 0.97 | 0.301 |
| CCTTACGGGTCACTCCAGGGTATAGCATCGGAGT | 2.55 | 4.23 | 4.17 | 0.964 | 4.2 | 4.35 | -0.222 | 3.25 | 0.88 |
| TCGAGTAGGTTAGCCGGGGCATTCAGCCAACATA | 0.49 | 0.0604 | -0.231 | 0.227 | 0.332 | 1.17 | -0.114 | 2.46 | -0.000725 |
| CTCGAAAGGTCGGTTGAGGTTAGTATACGGATAA | 2.64 | 3.18 | 3.08 | 1.15 | 2.6 | 4.85 | 0.58 | 3.58 | 0.818 |
| CGAACTAGGTCATCCAGGGCAGTGAATACATTGA | 3.48 | 4.41 | 5.14 | 2.14 | 2.97 | 3.78 | 1.25 | 5.26 | 2.25 |
| TCTTGTAGATCAGCATGTTAAGAAAGCTGGCCAA | -0.787 | -0.255 | -0.411 | 0.518 | -0.151 | -0.548 | -0.975 | 0.172 | -0.468 |
| TCTATTAGTTGATTAGGGCAACGGAAACAGCGGA | 0.377 | 0.729 | 0.882 | 0.972 | 0.448 | 0.578 | 0.239 | 0.621 | 0.264 |
| TCTTGTAGAGCAAGCAGGTTAAGAAAGCCTGAGT | -0.297 | -0.441 | -0.538 | -0.187 | -0.0799 | -0.2 | -1.05 | -0.323 | -0.461 |
| CCAGACAGGTGAAAGGTAACCCAGTCTGGTACGC | 0.747 | 1.35 | 0.881 | -0.455 | 1.83 | 0.935 | -0.0283 | 0.645 | -0.223 |
| TCTGCTAGGTCAGTTGGACAGCTAACGAGCTGCC | 1.99 | 2.24 | 3.47 | 0.472 | 0.621 | 1.12 | -0.399 | -0.155 | -0.808 |
| CCGACTGAGGCAGAAAGGTTACCATACCATCCGG | 2.04 | 1.26 | 0.925 | -0.0333 | 1.87 | 1.06 | -0.0968 | 0.732 | -0.0311 |
| TCATATAGGTAAATGCTAGGTGAAAGTCCGATCT | 0.629 | 0.482 | 0.503 | 1.42 | 0.567 | 1.39 | 0.441 | 0.886 | 0.42 |
| GCTTGTAGATCAAGGTTGAGAAAGACTAAGCTAA | -0.753 | -0.343 | -0.385 | 0.0122 | -0.32 | -0.135 | -0.906 | -0.388 | -0.235 |
| CCTCGGACGACAACAGGAGGTCAGAGCTGCCAGA | 2.97 | 1.95 | 1.99 | -0.432 | 1.84 | 1.92 | 0.602 | 1.52 | 0.934 |
| CCTCCTAGGTCAATGGTCAGCTAAAGCAGCTCGC | 3.17 | 3.66 | 4.2 | 1.03 | 2.16 | 2.61 | 1.17 | 1.29 | 0.912 |
| TTATATAGGTAAAAGGTGAAAGTCGGTGTGGTAA | 1.62 | 2.08 | 0.991 | 0.197 | 2.87 | 1.77 | 0.486 | 1.4 | 0.445 |
| TTACCAGGGTGAAGGTCGTTGATCCCTCTGTAGA | 1.74 | 1.16 | 0.774 | -0.374 | 2.14 | 1.84 | 0.461 | 1.65 | 0.856 |
| TCTGCTAGGTCAAGGATGGTCAGCTAATCTGCTA | 3.49 | 3.97 | 4.85 | 0.94 | 2.6 | 2.88 | 0.621 | 1.18 | -0.0676 |
| GGAACGAGGGCAAAGTTGATAGCATCTGTCGACG | 1.33 | 2.18 | 1.82 | 2.76 | 2.22 | 1.25 | -0.111 | 1.23 | 1.21 |
| GCTGCTAGGTCAGGTTGGTCAGATAACGGGTACG | 2.53 | 2.71 | 3.5 | 0.652 | 1.12 | 1.84 | 0.684 | 0.794 | 1.02 |
| CAAACTAGGTCAAGGTCAAGGTCGGTTTGTGCCA | 5.4 | 6.25 | 7.34 | 2.79 | 6.62 | 4.54 | 4.73 | 5.24 | 4.06 |
| CCAACTGGGGCAAGGTTACCATAACGCACAGCCA | 1.51 | 0.917 | 1.56 | -0.0848 | 1.13 | 1.4 | 0.42 | 0.166 | -0.0492 |
| AGAATGAGGTTAATAAGATCAGGGAATTGCGGTC | 0.992 | 1.32 | 1.09 | 1.16 | 1.82 | 2.04 | 0.762 | 2.02 | 0.247 |
